Laboratory results reported in PubChem BioAssay.
Unmarked numbers belong to inactive results. How the calls were made is not given here.

assay: blockers of DNA damage checkpoint Chk1 activation – imaging, HeLa, hydroxyurea, phospho-Chk1 nuclear intensity, primary screen (AID 1187); conditions: hydroxyurea-induced phospho-Chk1 immunofluorescence imaging, higher = more signal; further: test concentration not given here

SMILES	z-score
[N-]=[N+]=Nc1ccccc1[C@@H]1OC(c2ccc(OCCCO)cc2)=N[C@]1(Cc1ccccc1)C(=O)N1CCOCC1	-0.0135
Cc1nc2cc(Br)ccc2c(=O)o1	0.134
CC1CC/C=C\[C@H]2OC34C=CCN(C(C)(C)C)C(=O)[C@H]3N(C(C)CO)C(=O)[C@@H]4C2C(=O)O1 (stereo partly drawn)	-0.0558
C=CCOC(=O)[C@@H]1[C@H]2C(=O)O[C@H](c3ccccc3)[C@H](c3ccccc3)N2[C@H](c2ccc(OCCOC(=O)[C@H]3C[C@H]4C(=O)N5CCC[C@H]5C(=O)N4[C@H]3c3ccc(O)cc3)cc2)[C@@]12C(=O)Nc1ccc(I)cc12	0.0454
C=C(/C(=C/C[C@H](OC(C)=O)c1ccccc1OCCO)c1cnc2ccccc2c1)C(C)C	-0.141
CCCCN1CC=CC23O[C@@H]4C=CCCOC(=O)C4[C@H]2C(=O)N(CCCCCCO)[C@@H]3C1=O (stereo partly drawn)	0.79
COc1ccc(C#Cc2ccc3c(c2)[C@]2(C(=O)N3)[C@H](C(=O)NC[C@H](O)c3ccccc3)[C@H]3C(=O)O[C@H](c4ccccc4)[C@H](c4ccccc4)N3[C@@H]2c2ccc(O)cc2)cc1	-0.628
O=C(c1ccccc1)N1C(=O)[C@]2(COC(c3ccc(OCCCO)cc3)=N2)Cc2ccccc21	-0.361
